# From ChEMBL document CHEMBL2218924, “A broad activity screen in support of a chemogenomic map for kinase signalling research and drug discovery” (Biochem J, 2013)
# What was measured:
# [1] = target: T1, Serine/threonine-protein kinase TBK1 (Homo sapiens) (UniProt Q9UHD2); details: at 10 µM
# T1 sequence (whole entry): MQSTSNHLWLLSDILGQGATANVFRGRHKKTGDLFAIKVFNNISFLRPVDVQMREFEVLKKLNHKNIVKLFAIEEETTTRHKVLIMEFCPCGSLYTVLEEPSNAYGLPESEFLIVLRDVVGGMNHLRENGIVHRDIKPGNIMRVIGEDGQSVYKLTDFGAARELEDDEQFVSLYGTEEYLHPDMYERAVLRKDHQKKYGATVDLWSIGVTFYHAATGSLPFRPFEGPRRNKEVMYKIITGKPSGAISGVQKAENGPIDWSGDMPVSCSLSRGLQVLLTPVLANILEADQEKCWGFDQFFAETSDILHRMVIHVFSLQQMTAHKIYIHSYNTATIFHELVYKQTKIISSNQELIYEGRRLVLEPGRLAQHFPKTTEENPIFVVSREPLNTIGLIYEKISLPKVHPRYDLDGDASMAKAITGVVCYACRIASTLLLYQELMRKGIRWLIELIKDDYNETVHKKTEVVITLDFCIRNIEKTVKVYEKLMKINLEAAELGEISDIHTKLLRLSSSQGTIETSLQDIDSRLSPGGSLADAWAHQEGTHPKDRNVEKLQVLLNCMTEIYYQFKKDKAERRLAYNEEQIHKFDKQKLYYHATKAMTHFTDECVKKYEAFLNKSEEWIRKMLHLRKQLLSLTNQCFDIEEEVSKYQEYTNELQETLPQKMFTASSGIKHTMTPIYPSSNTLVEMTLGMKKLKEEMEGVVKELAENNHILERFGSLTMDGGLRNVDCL
# [2] = target: T2, TGF-beta receptor type-1 (Homo sapiens) (UniProt P36897); details: at 1 µM
# T2 sequence (whole entry): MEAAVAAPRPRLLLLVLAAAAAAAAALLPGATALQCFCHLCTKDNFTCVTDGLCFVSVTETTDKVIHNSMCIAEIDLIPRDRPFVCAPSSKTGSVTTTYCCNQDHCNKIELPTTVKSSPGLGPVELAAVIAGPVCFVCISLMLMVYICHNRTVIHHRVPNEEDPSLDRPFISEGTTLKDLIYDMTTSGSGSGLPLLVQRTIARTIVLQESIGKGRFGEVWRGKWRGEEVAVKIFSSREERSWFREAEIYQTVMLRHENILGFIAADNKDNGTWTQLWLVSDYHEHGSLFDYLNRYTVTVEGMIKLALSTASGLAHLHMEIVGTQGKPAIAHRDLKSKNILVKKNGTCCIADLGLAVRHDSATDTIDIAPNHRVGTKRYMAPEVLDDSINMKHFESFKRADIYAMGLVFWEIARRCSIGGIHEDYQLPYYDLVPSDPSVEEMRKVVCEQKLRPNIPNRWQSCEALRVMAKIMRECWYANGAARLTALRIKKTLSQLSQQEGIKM
# [3] = target: T2, TGF-beta receptor type-1 (Homo sapiens); details: at 10 µM
# [4] = target: Insulin-like growth factor 1 receptor (Homo sapiens) (UniProt P08069); details: at 1 µM
# [5] = target: Insulin-like growth factor 1 receptor (Homo sapiens) (UniProt P08069); details: at 10 µM
# [6] = target: T3, Inhibitor of nuclear factor kappa-B kinase subunit alpha (Homo sapiens) (UniProt O15111); details: at 1 µM
# T3 sequence (whole entry): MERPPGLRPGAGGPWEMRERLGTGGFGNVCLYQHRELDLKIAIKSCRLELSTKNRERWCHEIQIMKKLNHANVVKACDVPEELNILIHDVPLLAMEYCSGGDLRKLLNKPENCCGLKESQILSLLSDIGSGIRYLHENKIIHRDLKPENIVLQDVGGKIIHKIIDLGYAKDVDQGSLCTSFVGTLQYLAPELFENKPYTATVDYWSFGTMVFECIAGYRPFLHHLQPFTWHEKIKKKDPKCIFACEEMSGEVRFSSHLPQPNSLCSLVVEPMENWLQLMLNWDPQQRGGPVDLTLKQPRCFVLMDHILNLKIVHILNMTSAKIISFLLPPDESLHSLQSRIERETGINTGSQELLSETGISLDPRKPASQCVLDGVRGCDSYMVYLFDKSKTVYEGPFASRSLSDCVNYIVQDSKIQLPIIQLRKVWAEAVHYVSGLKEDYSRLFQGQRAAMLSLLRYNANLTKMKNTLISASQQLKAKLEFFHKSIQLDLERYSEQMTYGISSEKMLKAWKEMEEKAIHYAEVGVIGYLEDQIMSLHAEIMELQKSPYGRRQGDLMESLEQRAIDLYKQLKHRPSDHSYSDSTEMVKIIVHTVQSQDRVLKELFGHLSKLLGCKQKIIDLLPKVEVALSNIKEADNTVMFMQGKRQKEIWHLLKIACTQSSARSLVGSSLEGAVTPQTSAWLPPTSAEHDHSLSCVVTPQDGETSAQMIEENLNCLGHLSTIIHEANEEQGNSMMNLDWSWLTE
# [7] = target: T3, Inhibitor of nuclear factor kappa-B kinase subunit alpha (Homo sapiens); details: at 10 µM
# [8] = target: T4, Inhibitor of nuclear factor kappa-B kinase subunit beta (Homo sapiens) (UniProt O14920); details: at 1 µM
# T4 sequence (whole entry): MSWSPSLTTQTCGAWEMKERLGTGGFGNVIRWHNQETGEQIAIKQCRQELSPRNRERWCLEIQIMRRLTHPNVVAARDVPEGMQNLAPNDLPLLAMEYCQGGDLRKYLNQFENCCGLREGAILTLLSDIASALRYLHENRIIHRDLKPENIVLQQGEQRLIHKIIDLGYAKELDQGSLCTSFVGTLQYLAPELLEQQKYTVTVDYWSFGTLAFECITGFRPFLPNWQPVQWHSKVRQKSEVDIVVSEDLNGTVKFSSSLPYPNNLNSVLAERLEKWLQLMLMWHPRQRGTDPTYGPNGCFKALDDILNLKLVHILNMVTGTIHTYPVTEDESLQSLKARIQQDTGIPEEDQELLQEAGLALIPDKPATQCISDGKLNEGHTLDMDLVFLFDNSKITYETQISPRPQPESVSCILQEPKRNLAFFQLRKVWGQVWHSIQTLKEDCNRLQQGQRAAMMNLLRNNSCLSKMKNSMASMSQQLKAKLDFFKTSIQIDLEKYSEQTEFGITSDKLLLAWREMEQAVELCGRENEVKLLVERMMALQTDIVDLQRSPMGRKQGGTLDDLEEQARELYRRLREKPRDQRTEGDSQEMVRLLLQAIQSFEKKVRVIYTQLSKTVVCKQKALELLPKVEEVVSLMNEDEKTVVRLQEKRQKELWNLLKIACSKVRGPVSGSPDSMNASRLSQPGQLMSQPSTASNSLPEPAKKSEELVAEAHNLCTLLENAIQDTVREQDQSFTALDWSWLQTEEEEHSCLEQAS
# [9] = target: T4, Inhibitor of nuclear factor kappa-B kinase subunit beta (Homo sapiens); details: at 10 µM
# [10] = target: Insulin receptor (Homo sapiens) (UniProt P06213); details: at 1 µM
# Insulin receptor (Homo sapiens), sequence (P06213 28-758 limits assumed): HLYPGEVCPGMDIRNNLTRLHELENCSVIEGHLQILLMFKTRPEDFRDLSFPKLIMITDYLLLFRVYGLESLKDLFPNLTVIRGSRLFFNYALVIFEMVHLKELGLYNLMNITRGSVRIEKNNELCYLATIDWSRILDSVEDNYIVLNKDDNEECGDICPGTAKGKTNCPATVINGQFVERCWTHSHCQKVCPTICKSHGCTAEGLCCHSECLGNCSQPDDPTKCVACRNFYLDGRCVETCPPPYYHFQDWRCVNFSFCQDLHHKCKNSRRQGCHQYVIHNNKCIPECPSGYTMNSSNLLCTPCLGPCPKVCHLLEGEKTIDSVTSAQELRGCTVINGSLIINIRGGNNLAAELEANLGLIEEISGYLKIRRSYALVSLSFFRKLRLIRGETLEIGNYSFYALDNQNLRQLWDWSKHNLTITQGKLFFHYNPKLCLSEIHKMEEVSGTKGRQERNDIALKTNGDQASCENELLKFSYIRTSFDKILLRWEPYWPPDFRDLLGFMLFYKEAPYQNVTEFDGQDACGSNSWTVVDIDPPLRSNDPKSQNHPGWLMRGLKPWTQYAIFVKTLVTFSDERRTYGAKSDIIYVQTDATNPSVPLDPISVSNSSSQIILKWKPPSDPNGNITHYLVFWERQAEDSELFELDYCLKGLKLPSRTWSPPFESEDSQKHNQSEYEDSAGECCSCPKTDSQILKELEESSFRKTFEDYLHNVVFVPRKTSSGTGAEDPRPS
# Insulin receptor (Homo sapiens), sequence (P06213 763-1382 limits assumed): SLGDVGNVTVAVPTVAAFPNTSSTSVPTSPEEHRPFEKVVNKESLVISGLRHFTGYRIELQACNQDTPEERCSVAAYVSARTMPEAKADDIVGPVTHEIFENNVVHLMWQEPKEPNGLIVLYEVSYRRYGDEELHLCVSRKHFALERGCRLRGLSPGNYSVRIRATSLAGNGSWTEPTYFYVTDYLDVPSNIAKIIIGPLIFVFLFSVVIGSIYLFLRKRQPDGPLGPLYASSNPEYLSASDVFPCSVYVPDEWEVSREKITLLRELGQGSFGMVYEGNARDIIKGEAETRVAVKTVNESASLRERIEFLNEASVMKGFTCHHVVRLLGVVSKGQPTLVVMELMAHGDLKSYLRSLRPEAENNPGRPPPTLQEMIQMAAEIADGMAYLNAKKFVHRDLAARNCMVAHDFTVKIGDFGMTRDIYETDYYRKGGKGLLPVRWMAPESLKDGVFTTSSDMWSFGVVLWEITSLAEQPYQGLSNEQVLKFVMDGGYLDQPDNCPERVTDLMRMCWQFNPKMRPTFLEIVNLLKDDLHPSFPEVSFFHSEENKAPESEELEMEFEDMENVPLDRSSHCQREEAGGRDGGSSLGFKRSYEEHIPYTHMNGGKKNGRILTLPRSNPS
# Insulin-like growth factor 1 receptor (Homo sapiens), sequence (P08069 31-736 limits assumed): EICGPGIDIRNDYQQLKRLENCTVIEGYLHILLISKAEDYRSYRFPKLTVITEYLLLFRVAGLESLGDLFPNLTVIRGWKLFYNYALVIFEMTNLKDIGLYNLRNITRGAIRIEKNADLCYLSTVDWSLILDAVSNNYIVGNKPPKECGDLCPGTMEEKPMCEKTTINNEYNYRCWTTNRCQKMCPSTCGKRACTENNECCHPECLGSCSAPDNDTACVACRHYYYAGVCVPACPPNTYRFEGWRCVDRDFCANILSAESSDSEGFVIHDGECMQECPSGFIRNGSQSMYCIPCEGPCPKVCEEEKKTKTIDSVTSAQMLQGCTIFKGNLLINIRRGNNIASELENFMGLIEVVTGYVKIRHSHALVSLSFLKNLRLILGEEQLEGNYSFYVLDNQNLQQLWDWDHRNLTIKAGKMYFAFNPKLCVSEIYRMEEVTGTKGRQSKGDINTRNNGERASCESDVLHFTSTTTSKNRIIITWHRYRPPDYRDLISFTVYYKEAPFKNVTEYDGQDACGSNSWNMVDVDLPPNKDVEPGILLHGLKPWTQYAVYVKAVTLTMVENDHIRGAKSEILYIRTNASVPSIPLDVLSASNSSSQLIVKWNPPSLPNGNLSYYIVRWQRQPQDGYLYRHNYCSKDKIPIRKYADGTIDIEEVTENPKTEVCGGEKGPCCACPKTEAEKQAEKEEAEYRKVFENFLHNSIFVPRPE
# Insulin-like growth factor 1 receptor (Homo sapiens), sequence (P08069 741-1367 limits assumed): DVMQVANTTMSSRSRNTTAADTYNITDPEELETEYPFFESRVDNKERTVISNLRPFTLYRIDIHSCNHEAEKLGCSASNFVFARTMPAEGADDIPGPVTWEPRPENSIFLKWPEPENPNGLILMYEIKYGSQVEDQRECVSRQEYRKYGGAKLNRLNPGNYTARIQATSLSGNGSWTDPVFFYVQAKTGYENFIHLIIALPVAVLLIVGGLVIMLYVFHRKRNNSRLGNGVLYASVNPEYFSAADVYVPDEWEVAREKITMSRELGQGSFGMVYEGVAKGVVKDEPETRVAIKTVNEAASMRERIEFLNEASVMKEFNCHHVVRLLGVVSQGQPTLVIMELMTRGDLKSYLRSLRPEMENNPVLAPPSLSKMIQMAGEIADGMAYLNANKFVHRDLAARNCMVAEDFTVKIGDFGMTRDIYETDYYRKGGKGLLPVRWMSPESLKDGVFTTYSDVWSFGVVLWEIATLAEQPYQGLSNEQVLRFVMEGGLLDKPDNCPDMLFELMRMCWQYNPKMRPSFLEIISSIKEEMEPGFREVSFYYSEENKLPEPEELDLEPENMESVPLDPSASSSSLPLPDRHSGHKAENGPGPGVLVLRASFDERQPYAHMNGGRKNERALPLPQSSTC
compound,measurement,setting,value
Cn1cc(/C=C2\C(=O)Nc3ccc(S(N)(=O)=O)cc32)c2ccccc21,residual activity,[1],10%
same,residual activity,[2],100%
same,residual activity,[3],96%
same,residual activity,[4],81%
same,residual activity,[5],86%
same,residual activity,[6],100%
same,residual activity,[7],92%
same,residual activity,[8],87%
same,residual activity,[9],78%
same,residual activity,[10],91%
